Data on 40 compounds can be found in PubChem BioAssay (NCI).

This is part of a sample that, as a whole, favours compounds with a hit. Of some 79,000 tested, about 15% had one in any assay. Activity calls are given as the source filed them. Rule as the data show it: active = growth inhibition above about 70%; inactive = the rest.

The nature of this test: NCI Yeast Anticancer Drug Screen. Data for the cln2 rad14 strain (AID 165).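 Also: 0% = growth equal to vehicle treated cultures.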 The note with it: S. cerevisiae cln2 rad14 strain, at 50.0 µM, hits give high values. The method, then: Growth inhibition of yeast strains with defined genetic alterations is measured as a screen for potential anti-cancer activity. Selected strains with alterations in DNA damage repair or cell cycle control were exposed to compounds and growth inhibition was measured relative to vehicle treated controls. The strain used in this assay is cln2 rad14
Consider `COc1ccc(OCC(=O)N2CCCCC2)cc1`, for which the growth inhibition is -40.2% (inactive).

`CCOC(=O)C1(C(O)(C2CC2)C2(C(=O)OCC)CC2)CC1`: the growth inhibition was -29.9% (inactive).

As to `c1coc(C2SCSCS2)c1`, the growth inhibition is -13.5% (inactive).

In the case of `ClC(Cl)C1OCCCO1`, the growth inhibition is -41.1% (inactive).

On to `CCCCCC(CC)OC(=O)Nc1cccc2ccccc12` (stereo not given), for which the growth inhibition is -9.15% (inactive).

`O=C(Nc1ccccc1)OC1CCCC12CC2` (stereo not given): the growth inhibition was -4.8% (inactive).

For `CC(C(=O)OCc1ccccc1)(c1ccco1)N1C(=O)OC(c2ccccc2)C1c1ccccc1` (stereo not given), the growth inhibition was -3.5% (inactive).

In the case of `COc1ccccc1NC(=O)N1CCN(c2cccc(C)c2)CC1`, the growth inhibition was -15.7% (inactive).

In the case of `Cc1sc2c(c1C)C(=O)c1cccn1-2`, the growth inhibition was -2.8% (inactive).

Regarding `O=S1OC(c2ccccc2)C(c2ccccc2)O1` (stereo not given), the growth inhibition is 11.8% (inactive).

For `O=C1C=C(c2ccccc2)C(O)(c2ccccc2)/C1=C/C=C/c1ccccc1` (stereo not given), the growth inhibition is -12.2% (inactive).

As to `Cc1cc(S(=O)(=O)Nc2nc(N)nc(N3CCOCC3)n2)c(SCC(=O)O)cc1Cl`, the growth inhibition was 12.9% (inactive).

`COc1ccc(NC(=O)CSc2nc(C)nc3c2sc(=S)n3-c2ccccc2)cc1`: the growth inhibition is 2.65% (inactive).

With `C/C(=N\n1c(-c2ccccc2)nc2ccccc2c1=O)c1ccc(C)cc1`, the growth inhibition was 1.5% (inactive).

As for `CCCCC(C)C(C)O` (stereo not given), the growth inhibition was 11.2% (inactive).

Turning to `Cn1c(=O)c(-c2ccccc2)c(O)c2ccccc21`, the growth inhibition was 27.4% (inactive).

On to `CCCCCCCCCCCOc1ccc(Cl)cc1Cl`, for which the growth inhibition was -4.05% (inactive).

In the case of `O=C(NCCN1CCNCC1)c1ccc(Cl)cc1`, the growth inhibition is 63% (inactive).

Take `CCOC1(OCC)C2(Cl)C(Cl)=C(Cl)C1(Cl)C1CCCC12` (stereo not given): the growth inhibition was 17.1% (inactive).

As to `CC1(C)COC(c2ccc(C(F)(F)F)cc2C(O)c2ccc3ccccc3c2)=N1` (stereo not given), the growth inhibition was 10.3% (inactive).

With `CC(=O)Nc1cc([N+](=O)[O-])ccc1CC(O)c1ccccc1` (stereo not given), the growth inhibition is -15.5% (inactive).

Turning to `NC(CO)C(=O)NCC(=O)O` (stereo not given), the growth inhibition is -79.5% (inactive).

As for `O=C(Nc1ccc(I)cc1)c1ccc([N+](=O)[O-])cc1`, the growth inhibition was -8.2% (inactive).

Turning to `COc1cc2cnc(-c3ccncc3)c(N)c2cc1OC`, the growth inhibition is 24.6% (inactive).

In the case of `CC(=O)OCCn1c(=O)sc2ccccc21`, the growth inhibition was -8.35% (inactive).

On to `O=C(O)CSc1ncnc2nc[nH]c12`, for which the growth inhibition was 27.6% (inactive).

Take `CC(=O)NNc1nc(C)c(C(=O)/C=C/c2ccc(/C=C/C(=O)c3sc(NNC(C)=O)nc3C)cc2)s1`: the growth inhibition was 6.25% (inactive).

Take `CCC(C)(O)c1cn(-c2cccc(S(=O)(=O)O)c2)nn1` (stereo not given): the growth inhibition was 5.95% (inactive).

On to `N#C[C@H](c1nc2ccccc2[nH]1)c1nc2ccccc2nc1Cl`, for which the growth inhibition was 12.8% (inactive).

Take `CCCCC(C(=O)O)C(C)CC` (stereo not given): the growth inhibition is 22.3% (inactive).

Consider `O=C(O)c1c(Cl)c(Cl)c(Cl)c(C(=O)O)c1Cl`, for which the growth inhibition was -36.1% (inactive).

Consider `CN(C)CCSC(=Nc1ccccc1)N1CCCCC1`, for which the growth inhibition was 30.9% (inactive).

Consider `CCOC(=O)CNC(=O)C(=[N+]=[N-])C(=O)COc1ccc(Cl)cc1Cl`, for which the growth inhibition is -18.3% (inactive).

Take `Clc1ccccc1C(N1CCCCC1)C(Cl)(Cl)Cl` (stereo not given): the growth inhibition was 18% (inactive).

With `O=C(O)CC1=C(c2ccccc2)C(O)(c2ccccc2)CC1=O` (stereo not given), the growth inhibition is -27.9% (inactive).

For `N#[N+]c1ccc(Nc2ccccc2)cc1`, the growth inhibition was 12.3% (inactive).

With `O=C(O)c1ccccc1Cc1c[nH]c2ccccc12`, the growth inhibition was -15.3% (inactive).

For `CC(=O)c1c2c(cc3c1CCC3)CCC2`, the growth inhibition was -26% (inactive).

`CCN=C(N)CSS(=O)(=O)O`: the growth inhibition was -4.6% (inactive).

`Nc1c(OCc2ccccc2)cccc1C(=O)O`: the growth inhibition is -47.5% (inactive).
